# How the values were obtained:
# Assay in all cases: universal protein binding microarray (PBM); transcription factors of Arabidopsis thaliana; high values mean tight binding
# Settings in all cases: protein: recombinant; tags: GST; chain copies: 2; dsDNA, one strand shown
# [1] = target: T1, GST-ANAC092(1-176) (Arabidopsis thaliana, UniProt Q9FKA0 1-176)
# T1 sequence: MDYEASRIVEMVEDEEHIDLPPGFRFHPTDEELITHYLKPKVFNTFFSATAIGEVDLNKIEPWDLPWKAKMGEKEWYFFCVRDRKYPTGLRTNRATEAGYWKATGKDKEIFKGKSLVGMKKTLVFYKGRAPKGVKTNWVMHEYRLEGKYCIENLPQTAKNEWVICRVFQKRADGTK
# Procedure, shortened: (§1)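 Protein amounts were determined by A280 or anti-GST western blot after glutathione–Sepharose 4B purification of GST-tagged proteins induced in cells, with zinc acetate included for zinc-finger proteins. Duplicate runs at 200 to 500 nM final were done on custom all-10-mer Agilent 4 × 180K arrays made double-stranded by primer extension. The normalised enrichment score (E-score) over gapped and ungapped 8-mers is the measure of binding.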
# [2] = target: T2, GST-ANAC019 NAC domain (Arabidopsis thaliana, UniProt Q9C932 14-162)
# T2 sequence: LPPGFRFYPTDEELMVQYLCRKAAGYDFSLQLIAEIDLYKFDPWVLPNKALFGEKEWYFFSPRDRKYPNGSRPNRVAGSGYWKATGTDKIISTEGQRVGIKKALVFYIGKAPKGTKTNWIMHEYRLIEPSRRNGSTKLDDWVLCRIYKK
# Procedure, shortened: as §1
# [3] = target: T3, GST-ANAC055(1-171) (Arabidopsis thaliana, UniProt Q9LDY8 1-171)
# T3 sequence: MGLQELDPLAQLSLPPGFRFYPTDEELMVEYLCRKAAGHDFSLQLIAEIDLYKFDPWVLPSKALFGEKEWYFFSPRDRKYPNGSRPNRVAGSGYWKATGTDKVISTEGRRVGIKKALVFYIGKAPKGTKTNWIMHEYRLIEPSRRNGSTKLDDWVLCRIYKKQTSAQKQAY
# Procedure, shortened: as §1
# [4] = target: T4, GST-ATAF1 NAC domain (Arabidopsis thaliana, UniProt Q39013 7-158)
# T4 sequence: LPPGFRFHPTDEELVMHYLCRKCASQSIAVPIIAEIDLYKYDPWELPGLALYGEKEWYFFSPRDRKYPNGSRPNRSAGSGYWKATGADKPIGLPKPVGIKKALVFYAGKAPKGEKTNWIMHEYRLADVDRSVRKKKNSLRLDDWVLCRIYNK
# Procedure, shortened: as §1
# [5] = target: T5, GST-ANAC092(1-285) full length (Arabidopsis thaliana, UniProt Q9FKA0 1-285)
# T5 sequence: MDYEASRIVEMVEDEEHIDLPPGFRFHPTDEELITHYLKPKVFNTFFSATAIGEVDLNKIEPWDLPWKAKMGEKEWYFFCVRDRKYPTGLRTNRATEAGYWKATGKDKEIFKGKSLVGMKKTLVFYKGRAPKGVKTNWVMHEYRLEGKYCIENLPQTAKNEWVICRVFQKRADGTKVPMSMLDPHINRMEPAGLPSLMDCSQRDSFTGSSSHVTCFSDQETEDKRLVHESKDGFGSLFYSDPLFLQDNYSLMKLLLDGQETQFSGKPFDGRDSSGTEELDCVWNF
# Procedure, shortened: as §1
# [6] = target: T6, GST-NAP(1-166) (Arabidopsis thaliana, UniProt O49255 1-166)
# T6 sequence: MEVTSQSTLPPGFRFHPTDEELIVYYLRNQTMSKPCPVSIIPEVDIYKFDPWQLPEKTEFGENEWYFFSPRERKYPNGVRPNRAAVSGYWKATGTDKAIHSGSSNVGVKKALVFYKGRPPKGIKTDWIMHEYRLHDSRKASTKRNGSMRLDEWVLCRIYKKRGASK
# Procedure, shortened: as §1
# [7] = target: T7, GST-NST2(1-184) (Arabidopsis thaliana, UniProt Q9M274 1-184)
# T7 sequence: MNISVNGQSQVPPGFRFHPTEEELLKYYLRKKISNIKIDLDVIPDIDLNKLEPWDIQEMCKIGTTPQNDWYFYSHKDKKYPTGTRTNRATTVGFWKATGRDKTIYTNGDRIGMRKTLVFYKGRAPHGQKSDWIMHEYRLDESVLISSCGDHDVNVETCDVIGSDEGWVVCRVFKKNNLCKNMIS
# Procedure, shortened: as §1
# [8] = target: T8, GST-SND1(1-203) (Arabidopsis thaliana, UniProt Q9LPI7 1-203)
# T8 sequence: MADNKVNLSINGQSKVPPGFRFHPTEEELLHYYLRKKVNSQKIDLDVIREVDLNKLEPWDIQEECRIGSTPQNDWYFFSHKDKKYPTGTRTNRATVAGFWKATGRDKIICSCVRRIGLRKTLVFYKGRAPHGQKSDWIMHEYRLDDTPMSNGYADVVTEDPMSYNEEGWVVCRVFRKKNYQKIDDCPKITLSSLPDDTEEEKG
# Procedure, shortened: as §1
# [9] = target: T9, GST-VND3 NAC domain (Arabidopsis thaliana, UniProt Q9FH59 12-162)
# T9 sequence: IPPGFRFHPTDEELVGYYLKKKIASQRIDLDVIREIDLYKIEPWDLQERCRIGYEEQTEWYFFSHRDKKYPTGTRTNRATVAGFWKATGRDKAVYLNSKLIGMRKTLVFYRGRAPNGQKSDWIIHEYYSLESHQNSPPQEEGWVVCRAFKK
# Procedure, shortened: as §1
# [10] = target: T10, GST-VND7 NAC domain (Arabidopsis thaliana, UniProt Q9C8W9 9-158)
# T10 sequence: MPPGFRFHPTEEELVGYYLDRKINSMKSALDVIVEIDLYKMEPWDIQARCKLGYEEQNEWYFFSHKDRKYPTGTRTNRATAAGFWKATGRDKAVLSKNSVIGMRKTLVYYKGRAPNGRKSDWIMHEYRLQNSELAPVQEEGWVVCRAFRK
# Procedure, shortened: as §1
# [11] = target: GST-NTL6(1-168) (Arabidopsis thaliana, UniProt Q9SCK6 1-168)
# GST-NTL6(1-168), sequence (Q9SCK6 1-168): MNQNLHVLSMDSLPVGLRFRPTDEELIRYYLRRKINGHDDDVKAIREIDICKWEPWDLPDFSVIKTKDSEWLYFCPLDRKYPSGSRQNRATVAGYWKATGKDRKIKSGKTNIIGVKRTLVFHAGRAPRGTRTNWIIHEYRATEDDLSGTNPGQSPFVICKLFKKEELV
# Procedure, shortened: as §1
# [12] = target: T11, GST-NTL8 NAC domain (Arabidopsis thaliana, UniProt Q9XIN7 14-156)
# T11 sequence: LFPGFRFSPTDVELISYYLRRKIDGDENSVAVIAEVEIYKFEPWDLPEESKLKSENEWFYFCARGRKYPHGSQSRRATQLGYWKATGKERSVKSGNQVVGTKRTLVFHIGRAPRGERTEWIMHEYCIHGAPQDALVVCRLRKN
# Procedure, shortened: as §1
Sequence,binding signal [1],binding signal [2],binding signal [3],binding signal [4],binding signal [5],binding signal [6],binding signal [7],binding signal [8],binding signal [9],binding signal [10],binding signal [11],binding signal [12]
ACACGTTA,0.482 E-score,0.165 E-score,0.3 E-score,0.35 E-score,0.485 E-score,0.222 E-score,0.358 E-score,0.413 E-score,0.277 E-score,0.237 E-score,–,–
AGAGGAAA,0.115 E-score,–,–,0.0666 E-score,0.0695 E-score,–,–,0.144 E-score,0.0951 E-score,0.0583 E-score,0.126 E-score,0.45 E-score
ACGTCTCT,0.0939 E-score,0.451 E-score,0.412 E-score,0.452 E-score,0.243 E-score,0.381 E-score,0.175 E-score,0.0793 E-score,0.418 E-score,0.442 E-score,–,–
ACACGCCA,0.487 E-score,0.382 E-score,0.298 E-score,0.227 E-score,0.492 E-score,0.294 E-score,0.313 E-score,0.379 E-score,0.22 E-score,0.257 E-score,–,–
GTACGGAA,0.349 E-score,0.458 E-score,0.43 E-score,0.369 E-score,0.376 E-score,0.396 E-score,0.138 E-score,0.221 E-score,0.42 E-score,0.425 E-score,–,–
ATTGCTTA,0.273 E-score,–,–,–,0.319 E-score,–,0.288 E-score,0.457 E-score,0.16 E-score,0.172 E-score,0.423 E-score,0.0937 E-score
AAGCGTGT,0.421 E-score,0.242 E-score,0.167 E-score,0.207 E-score,0.44 E-score,0.133 E-score,0.192 E-score,0.186 E-score,0.126 E-score,0.213 E-score,–,–
ACGCATCC,0.388 E-score,0.216 E-score,0.194 E-score,0.195 E-score,0.431 E-score,0.256 E-score,0.173 E-score,0.397 E-score,0.16 E-score,0.231 E-score,–,–
TACCTTAA,0.193 E-score,–,0.0879 E-score,0.131 E-score,0.26 E-score,–,0.149 E-score,0.291 E-score,0.16 E-score,0.0949 E-score,0.42 E-score,0.298 E-score
ACGGCACG,0.34 E-score,0.291 E-score,0.34 E-score,0.286 E-score,0.404 E-score,0.324 E-score,0.133 E-score,0.0651 E-score,0.217 E-score,0.233 E-score,–,–
TCACGGAA,0.363 E-score,0.465 E-score,0.432 E-score,0.332 E-score,0.381 E-score,0.383 E-score,–,0.219 E-score,0.381 E-score,0.436 E-score,–,–
AAAGCAAC,0.268 E-score,–,0.0548 E-score,–,0.373 E-score,–,0.277 E-score,0.401 E-score,0.0501 E-score,0.145 E-score,0.0839 E-score,0.0929 E-score
ATGCGTGC,0.429 E-score,0.276 E-score,0.217 E-score,0.21 E-score,0.452 E-score,0.273 E-score,0.221 E-score,0.292 E-score,0.191 E-score,0.138 E-score,–,–
CACGCCAC,0.481 E-score,0.33 E-score,0.268 E-score,0.293 E-score,0.488 E-score,0.292 E-score,0.298 E-score,0.386 E-score,0.168 E-score,0.271 E-score,–,–
ACGTTAAC,0.421 E-score,0.257 E-score,0.228 E-score,0.227 E-score,0.438 E-score,0.218 E-score,0.27 E-score,0.412 E-score,0.209 E-score,0.207 E-score,–,–
AACACGGA,0.298 E-score,0.413 E-score,0.397 E-score,0.299 E-score,0.274 E-score,0.268 E-score,0.173 E-score,0.0986 E-score,0.319 E-score,0.362 E-score,–,–
AAGGGAAA,0.195 E-score,–,–,0.166 E-score,0.0848 E-score,–,–,0.117 E-score,0.0609 E-score,0.0885 E-score,0.166 E-score,0.476 E-score
GTACGCCA,0.379 E-score,0.139 E-score,0.153 E-score,0.121 E-score,0.45 E-score,0.0526 E-score,0.225 E-score,0.398 E-score,0.07 E-score,0.114 E-score,–,–
GCCGTGTA,0.341 E-score,0.44 E-score,0.345 E-score,0.314 E-score,0.402 E-score,0.235 E-score,0.0515 E-score,0.0913 E-score,0.347 E-score,0.351 E-score,–,–
ACGTCATC,0.418 E-score,0.288 E-score,0.285 E-score,0.291 E-score,0.449 E-score,0.343 E-score,0.214 E-score,0.411 E-score,0.327 E-score,0.273 E-score,–,–
CACGGCAC,0.462 E-score,0.484 E-score,0.484 E-score,0.432 E-score,0.474 E-score,0.478 E-score,0.292 E-score,0.203 E-score,0.458 E-score,0.485 E-score,–,–
GCACGGCA,0.449 E-score,0.472 E-score,0.448 E-score,0.361 E-score,0.461 E-score,0.41 E-score,0.164 E-score,0.107 E-score,0.408 E-score,0.461 E-score,–,–
ATGTCGTG,0.267 E-score,0.419 E-score,0.371 E-score,0.289 E-score,0.336 E-score,0.2 E-score,0.0589 E-score,0.118 E-score,0.362 E-score,0.37 E-score,–,–
CGACACGC,0.316 E-score,0.246 E-score,0.131 E-score,0.188 E-score,0.403 E-score,0.194 E-score,–,0.134 E-score,0.138 E-score,0.198 E-score,–,–
AAACACGC,0.415 E-score,0.261 E-score,0.262 E-score,0.233 E-score,0.442 E-score,0.225 E-score,0.198 E-score,0.259 E-score,0.201 E-score,0.21 E-score,–,–
GCACGTTA,0.433 E-score,0.153 E-score,0.205 E-score,0.226 E-score,0.464 E-score,0.222 E-score,0.234 E-score,0.369 E-score,0.217 E-score,0.246 E-score,–,–
ATGCCGTG,0.417 E-score,0.453 E-score,0.418 E-score,0.35 E-score,0.443 E-score,0.397 E-score,–,0.111 E-score,0.399 E-score,0.447 E-score,–,–
ATGGCGTG,0.443 E-score,0.196 E-score,0.138 E-score,0.17 E-score,0.456 E-score,0.161 E-score,0.227 E-score,0.249 E-score,0.151 E-score,0.155 E-score,–,–
AGTTACGC,0.273 E-score,0.134 E-score,0.0766 E-score,0.124 E-score,0.275 E-score,0.115 E-score,0.245 E-score,0.412 E-score,0.103 E-score,0.0942 E-score,–,–

# Reference: publication PMC4081100, “A DNA-binding-site landscape and regulatory network analysis for NAC transcription factors in Arabidopsis thaliana”
